From PubChem BioAssay come the findings set out here.

Assay [1] relates to Plasmodium falciparum Sir2 (PF13_0152, Sir2A). Kind of assay: pfSir2 binders on small-molecule microarrays, primary screen, biochemical, small-molecule microarray, 635 nm fluorescence (AID 1098).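 Further: score merges spot fluorescence intensity with its signal-to-noise ratio.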 As to conditions: small-molecule microarray binding, fluorescence 635 nm; higher = more signal.
Assay [2] can be described thus: small-molecule microarray binders of probe aDKK1, primary screen, biochemical, biotinylated probe, 635/667 nm fluorescence (AID 1099).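 Further: score merges 667nm spot fluorescence with signal to noise across triplicate slides.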 As to conditions: higher = more signal.
Assay [3] can be described thus: small-molecule microarray binders of probe aCHRDL2, primary screen, biochemical, biotinylated probe, 635/667 nm fluorescence (AID 1100). As to conditions: higher = more signal.
A short description of assay [4]: splicing luciferase reporter signal modulators, primary screen, spliceosome inhibition project, cell-based, HEK293, splice +/- reporter (AID 1101).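 Further: HEK293 cells carrying a splicing-competent luciferase reporter gene; test concentration not given here.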 As to conditions: luminescence, 24 h, higher = more signal, called active from +8 up or from −8 down. On the technique in general: Reporter assays use an easily measured gene product as a stand-in for the process of interest.

Assay [5] concerns the target Fibroblast growth factor 10 (Homo sapiens) (UniProt O15520). Kind of assay: FGF10 binders on small-molecule microarrays, primary screen, biochemical, small-molecule microarray, 635 nm fluorescence (AID 1102). As to conditions: FGF10 binding, fluorescence 635 nm, higher = more signal.
The subject of assay [6] is glycogen synthase kinase-3 (GSK3A per assay name; protocol says GSK3B). Kind of assay: GSK3 binders on small-molecule microarrays, primary screen, biochemical, small-molecule microarray, 635 nm fluorescence, GSK3A (AID 1103). Further: the record names both GSK3A and GSK3B. As to conditions: small-molecule microarray binding, fluorescence 635 nm; higher = more signal.
The target of assay [7] is Epidermal growth factor receptor (Homo sapiens) (UniProt P00533). Kind of assay: EGFR binders on small-molecule microarrays, primary screen, biochemical, small-molecule microarray, 635 nm fluorescence (AID 1104).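 Further: score merges 667 nm emission intensity with spot signal to noise over triplicate slides.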 As to conditions: EGFR binding, higher = more signal.
Assay [8] has as its target Follistatin-related protein 3 (Homo sapiens) (UniProt O95633). The assay is described as follows: FSTL3 binders on small-molecule microarrays, primary screen, biochemical, small-molecule microarray, 635 nm fluorescence (AID 1105).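 Further: score merges emission near 667 nm and signal to noise per printed spot across three slides.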 As to conditions: FSTL3 binding, higher = more signal.
Assay [9] deals with Dickkopf-related protein 1 (Homo sapiens) (UniProt O94907). Kind of assay: DKK1 binders on small-molecule microarrays, primary screen, biochemical, small-molecule microarray, 635 nm fluorescence scan (AID 1106).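 Further: score merges emission near 667 nm with signal to noise over three replicate slides.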 As to conditions: DKK1 binding, higher = more signal.
Assay [10] has as its system Inhibin beta A chain (activin A). Kind of assay: INHBA (activin A) binders on microarrays, primary screen, biochemical, small-molecule microarray, 635 nm fluorescence scan (AID 1107).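 Further: mouse activin A protein probed at 4.33 µg/mL on printed slides; score merges bound-protein fluorescence near 667 nm with spot signal-to-noise.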 As to conditions: small-molecule microarray binding, higher = more signal.
Assay [11] concerns Human papillomavirus type 1a protein E7 (residues 44-93). Kind of assay: HPV1a E7 fragment binders on microarrays, primary screen, biochemical, small-molecule microarray, residues 44-93, 635 nm fluorescence (AID 1108).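 Further: E7 fragment applied at 1 µg/mL in TBST for 1 h at 4 C; score combines spot fluorescence with its signal to noise ratio.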 As to conditions: small-molecule microarray binding, fluorescence 635 nm; higher = more signal.
A short description of assay [12]: modulators of HCV replicon luciferase signal, primary screen, HCV replication inhibitor project, Huh7 cells, luciferase reporter (AID 1109).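 Further: huh7 hepatoma cells harbouring a luciferase neomycin HCV replicon reporter; luciferase luminescence as measure of HCV replicon replication; test concentration not given here.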 As to conditions: 48 h, higher = more signal.
Assay [13] concerns the target Left-right determination factor 2 (Homo sapiens) (UniProt O00292). Kind of assay: LEFTY2 binders on small-molecule microarrays, primary screen, biochemical, small-molecule microarray, 635 nm fluorescence scan (AID 1110). As to conditions: LEFTY2 binding, higher = more signal.
Assay [14] addresses Calmodulin-1 (Homo sapiens) (UniProt P0DP23). Kind of assay: CALM1 binders on microarrays, EGTA buffer, profiling panel, biochemical, small-molecule microarray, Cy5-labelled CALM1 (AID 1111).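 Further: labelled calmodulin applied in Tris saline Tween buffer holding calcium plus EGTA and DTT.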 As to conditions: Cy5-CALM1 binding fluorescence, higher = more signal.
Assay [15] has the same target. The assay is described as follows: calcium-bound CALM1 binders on microarrays, profiling panel, artefact control for SMM control-protein annotation, biochemical, small-molecule microarray, Cy5-labelled CALM1, plus calcium (AID 1112).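 Further: score merges spot fluorescence with signal to noise from triplicate slides.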 As to conditions: Cy5-CALM1 binding fluorescence, higher = more signal.
The nature of assay [16]: small-molecule microarray binders of probe aWnt5a, primary screen, biochemical, biotinylated probe, 635/667 nm fluorescence (AID 1113).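 Further: score merges 667 nm fluorescence intensity with signal-to-noise per printed feature.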 As to conditions: higher = more signal.
The nature of assay [17]: small-molecule microarray binders of probe aShh, primary screen, biochemical, biotinylated probe, 635/667 nm fluorescence (AID 1114).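 Further: probe is biotin-labelled aShh protein from a stem cell growth factor screen; measures binding of labelled protein to compounds printed on the slide; score merges feature fluorescence at 667 nm with signal-to-noise.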 As to conditions: higher = more signal.
A short description of assay [18]: small-molecule microarray binders of probe aNog, primary screen, biochemical, biotinylated probe, 635/667 nm fluorescence (AID 1115).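 Further: probe is biotinylated aNog protein used at 0.15 µg/mL for 1 h at 4 C; z-score combines 667 nm fluorescence of each spot with its signal to noise.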 As to conditions: higher = more signal.
The target in assay [19] is Torsin-1A-interacting protein 1 (Homo sapiens) (UniProt Q5JTV8). Kind of assay: LAP1 binders from COS7 cell lysate, primary screen, small-molecule microarray, 635/667 nm fluorescence (AID 1116). As to conditions: COS7-hLAP1 lysate binding, 635 nm fluorescence, higher = more signal.
Assay [20] deals with Alpha-bungarotoxin (Bungarus multicinctus) (UniProt P60615). Kind of assay: alpha-bungarotoxin binders on microarray, profiling panel, artefact control for SMM control protein annotation, biochemical, small-molecule microarray, Alexa647 label, 635/667 nm fluorescence (AID 1117). As to conditions: alpha-BTX-A647 binding fluorescence, higher = more signal.

Activity calls are given as the source filed them.

Chain of Follistatin-related protein 3 (Homo sapiens) (O95633 whole entry, looked up): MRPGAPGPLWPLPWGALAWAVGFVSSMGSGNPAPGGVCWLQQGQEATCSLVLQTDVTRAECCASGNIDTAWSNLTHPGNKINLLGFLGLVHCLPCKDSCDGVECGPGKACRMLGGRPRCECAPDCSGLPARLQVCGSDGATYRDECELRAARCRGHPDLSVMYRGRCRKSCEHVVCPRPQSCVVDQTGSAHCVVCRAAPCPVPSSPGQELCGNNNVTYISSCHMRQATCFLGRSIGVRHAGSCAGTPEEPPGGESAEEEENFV
Chain of Epidermal growth factor receptor (Homo sapiens) (P00533 whole entry, looked up): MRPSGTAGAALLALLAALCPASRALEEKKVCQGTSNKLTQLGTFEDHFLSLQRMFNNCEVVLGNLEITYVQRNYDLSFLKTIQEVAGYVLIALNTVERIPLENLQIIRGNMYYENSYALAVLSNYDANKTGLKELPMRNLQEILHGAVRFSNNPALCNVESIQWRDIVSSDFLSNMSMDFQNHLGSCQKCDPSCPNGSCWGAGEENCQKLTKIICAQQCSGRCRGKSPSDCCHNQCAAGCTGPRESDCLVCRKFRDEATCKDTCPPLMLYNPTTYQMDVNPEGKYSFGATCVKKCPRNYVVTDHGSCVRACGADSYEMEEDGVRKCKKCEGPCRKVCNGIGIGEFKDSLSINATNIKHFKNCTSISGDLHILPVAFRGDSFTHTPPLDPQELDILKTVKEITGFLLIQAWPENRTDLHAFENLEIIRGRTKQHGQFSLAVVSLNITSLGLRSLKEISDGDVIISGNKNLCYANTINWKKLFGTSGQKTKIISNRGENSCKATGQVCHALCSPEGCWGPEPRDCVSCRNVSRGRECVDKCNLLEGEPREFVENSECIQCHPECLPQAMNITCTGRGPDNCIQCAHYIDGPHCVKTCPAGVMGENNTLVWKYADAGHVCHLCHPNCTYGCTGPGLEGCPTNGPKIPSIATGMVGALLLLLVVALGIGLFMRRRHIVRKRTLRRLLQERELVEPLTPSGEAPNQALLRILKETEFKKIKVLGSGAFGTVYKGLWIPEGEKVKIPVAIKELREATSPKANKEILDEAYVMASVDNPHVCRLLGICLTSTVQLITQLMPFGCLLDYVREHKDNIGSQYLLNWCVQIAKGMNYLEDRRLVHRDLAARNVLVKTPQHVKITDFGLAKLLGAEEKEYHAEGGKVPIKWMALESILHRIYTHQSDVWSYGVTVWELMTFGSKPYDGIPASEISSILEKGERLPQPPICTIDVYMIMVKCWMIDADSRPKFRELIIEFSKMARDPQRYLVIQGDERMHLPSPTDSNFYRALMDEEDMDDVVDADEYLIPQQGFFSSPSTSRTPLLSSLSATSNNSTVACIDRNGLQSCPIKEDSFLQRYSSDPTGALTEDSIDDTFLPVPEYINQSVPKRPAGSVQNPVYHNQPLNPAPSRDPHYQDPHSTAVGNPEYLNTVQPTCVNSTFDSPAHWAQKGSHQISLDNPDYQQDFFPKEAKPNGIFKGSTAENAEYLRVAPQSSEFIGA
Chain of Torsin-1A-interacting protein 1 (Homo sapiens) (Q5JTV8 whole entry, looked up): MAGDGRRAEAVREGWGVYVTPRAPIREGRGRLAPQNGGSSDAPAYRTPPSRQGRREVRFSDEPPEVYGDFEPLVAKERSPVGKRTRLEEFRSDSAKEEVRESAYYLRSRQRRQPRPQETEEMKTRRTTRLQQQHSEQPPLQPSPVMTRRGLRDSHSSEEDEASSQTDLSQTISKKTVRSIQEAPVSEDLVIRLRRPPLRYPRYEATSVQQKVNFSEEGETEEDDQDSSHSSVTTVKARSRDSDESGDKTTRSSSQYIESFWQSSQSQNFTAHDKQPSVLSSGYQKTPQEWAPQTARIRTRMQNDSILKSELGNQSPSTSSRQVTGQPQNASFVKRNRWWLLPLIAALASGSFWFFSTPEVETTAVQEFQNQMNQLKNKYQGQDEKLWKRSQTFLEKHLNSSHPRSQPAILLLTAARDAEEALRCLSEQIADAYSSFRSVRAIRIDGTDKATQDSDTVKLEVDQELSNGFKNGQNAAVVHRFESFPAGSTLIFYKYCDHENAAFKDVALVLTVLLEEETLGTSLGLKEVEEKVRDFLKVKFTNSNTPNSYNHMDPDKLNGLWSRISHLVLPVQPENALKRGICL
Chain of Alpha-bungarotoxin (Bungarus multicinctus) (P60615 whole entry, looked up): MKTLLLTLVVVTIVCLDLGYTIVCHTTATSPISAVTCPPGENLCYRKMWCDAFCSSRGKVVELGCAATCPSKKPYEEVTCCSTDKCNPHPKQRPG
Chain of Dickkopf-related protein 1 (Homo sapiens) (O94907 whole entry, looked up): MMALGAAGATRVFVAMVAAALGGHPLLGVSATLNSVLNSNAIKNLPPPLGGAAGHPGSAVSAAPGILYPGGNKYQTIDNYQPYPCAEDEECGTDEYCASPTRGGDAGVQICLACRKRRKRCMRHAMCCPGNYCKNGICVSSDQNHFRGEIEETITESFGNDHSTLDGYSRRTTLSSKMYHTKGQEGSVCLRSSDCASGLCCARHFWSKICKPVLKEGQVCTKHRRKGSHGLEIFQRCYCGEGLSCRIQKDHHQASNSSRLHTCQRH
Chain of Fibroblast growth factor 10 (Homo sapiens) (O15520 whole entry, looked up): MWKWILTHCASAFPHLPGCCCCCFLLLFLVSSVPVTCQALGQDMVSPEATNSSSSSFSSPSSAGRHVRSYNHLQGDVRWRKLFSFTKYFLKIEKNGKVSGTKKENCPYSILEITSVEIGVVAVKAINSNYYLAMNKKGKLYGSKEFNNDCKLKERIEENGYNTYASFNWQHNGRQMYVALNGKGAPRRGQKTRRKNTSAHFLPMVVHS
Chain of Left-right determination factor 2 (Homo sapiens) (O00292 whole entry, looked up): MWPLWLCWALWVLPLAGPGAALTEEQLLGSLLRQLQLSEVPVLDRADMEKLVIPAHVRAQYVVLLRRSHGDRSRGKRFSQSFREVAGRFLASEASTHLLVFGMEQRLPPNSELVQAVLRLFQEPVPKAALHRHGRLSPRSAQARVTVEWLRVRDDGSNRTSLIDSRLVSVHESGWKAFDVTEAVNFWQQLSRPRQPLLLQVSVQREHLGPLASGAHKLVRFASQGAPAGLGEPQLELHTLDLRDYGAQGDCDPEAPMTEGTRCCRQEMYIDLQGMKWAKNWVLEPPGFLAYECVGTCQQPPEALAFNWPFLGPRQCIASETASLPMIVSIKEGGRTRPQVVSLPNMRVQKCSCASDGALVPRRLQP

Turning to `CCCC1(C(=O)OC)C=C2C(=C(c3ccccc3)C(=O)C2C)CN1` (stereo not given), the composite z-score in assay [1] is -0.495; in [2] it was 0.717; in assay [3], 1.16; in assay [5], -0.157; in assay [6] it was -0.636; in assay [7] it was -0.278. Moreover, the composite z-score in assay [8] was -0.0458; in [9] it was -0.704; in [10], 1.44; in [11] it was -0.719; in assay [13], 0.0193; in assay [14], 0.155. Also, the composite z-score in assay [15] is -0.253; in assay [16], -0.0203; in assay [17], 0.108; in [18] it was 1.75; in assay [19], 1.05; in [20] it was 0.287. Besides, the z-score in assay [4] is -1.14 (inactive); in [12], -1.85.

As to `CN1C(=O)C2C=CC(C(O)C=Cc3ccc([N+](=O)[O-])cc3)N(Nc3ccccc3)C2C1=O` (stereo not given), the composite z-score in assay [1] was 0.967; in assay [2] it was 0.0403; in assay [3] it was -0.175; in assay [5] it was 0.718; in assay [6] it was 1.15; in assay [7], 0.692. Further, the composite z-score in [8] was found to be 1.06; in assay [9] it was 0.587; in [10], 1.02; in assay [11], 1.31; in assay [13] it was 0.407; in [14], 0.447. The composite z-score in assay [15] was -0.384; in assay [16], 0.0182; in assay [17], 0.207; in assay [18] it was -0.175; in assay [19], 0.582; in [20] it was 0.627. Further, the values for the z-score in assay [4] and in assay [12] were 1.21 (inactive) and 0.599, respectively.

On to `C[C@H]1C2[C@H](Cc3ccccc3)NC(=O)[C@]23C(=O)NCC(=O)N2CCC[C@H]2C(=O)NC/C=C/CCC/C=C/C3[C@@H]2O[C@]12C` (stereo not given in full), for which the composite z-score in assay [1] is 0.38; in [2], -0.398; in [3], -0.269; in [5], -0.568; in [6], -1.26; in assay [7], -0.681. The composite z-score is -0.618 in [8]; -0.233 in assay [9]; 1.55 in [10]; -0.484 in [11]; -0.693 in assay [13]; -0.738 in assay [14]. The composite z-score is -1.2 in assay [15]; -0.0075 in [16]; -0.138 in assay [17]; -0.387 in [18]; -0.106 in [19]; -0.65 in assay [20]. The results for the z-score in [4] and in [12] were -0.0803 (inactive) and 0.478, respectively.

In the case of `Cc1ccc(S[C@]2(C(=O)O)CC(=O)N(Cc3ccccc3C(F)(F)F)[C@@H]2c2ccc(CO)cc2I)cc1`, the composite z-score in assay [1] is -0.135; in assay [2], -0.537; in [3], 0.337; in assay [5], -0.39; in assay [6], -0.518; in [7], -1.11. For the same compound, the composite z-score in assay [8] is -1; in assay [9] it was -1.28; in assay [10], 1.16; in assay [11], 0.4; in assay [13], -1.66; in [14], -0.633. In addition, the composite z-score was -0.711 in assay [15]; -0.12 in [16]; -0.315 in assay [17]; -0.322 in assay [18]; -0.327 in assay [19]; -0.247 in assay [20]. For the same compound, the z-score in assay [4] was -1.15 (inactive); in [12], -1.26.

On to `COC(=O)[C@@]1(Cc2ccc(OC)cc2)[C@H]2c3cc(C(=O)N(C)C)n(Cc4ccc(C(F)(F)F)nc4)c3C[C@H]2CN1C(=O)c1ccccc1`, for which the composite z-score in [1] was 0.707; in assay [2] it was 1.15; in [3] it was 0.784; in assay [5], 0.081; in assay [6], -0.178; in assay [7], 0.189. For the same compound, the composite z-score in assay [8] was -0.015; in [9] it was -0.557; in assay [10], 0.663; in assay [11], 0.714; in assay [13], -0.0595; in assay [14] it was 0.705. Further, the composite z-score in assay [15] is 0.199; in assay [16] it was 0.17; in assay [17], 0.413; in assay [18] it was 0.18; in [19] it was 1; in assay [20] it was -0.173. Moreover, the z-score was -1.59 (inactive) in assay [4] and -0.657 in assay [12].

As for `COc1ccc(C(O)C2C=CC3C(=O)N(C)C(=O)C3N2N(c2ccccc2)c2ccccc2)c2ccccc12` (stereo not given), the composite z-score in [1] is 1.42; in assay [2], 0.464; in assay [3] it was 1.04; in assay [5], 0.784; in assay [6] it was -0.16; in assay [7], 0.23. The composite z-score in assay [8] was 1.19; in assay [9], 0.569; in assay [10], 1.13; in [11], -0.452; in assay [13], 0.0468; in [14] it was -0.078. In addition, the composite z-score in assay [15] was -0.511; in assay [16], 0.0328; in assay [17], -0.0011; in assay [18] it was 0.0984; in [19], 1.68; in assay [20], 0.429. Besides, the z-score in assay [4] was 1.04 (inactive); in assay [12], 0.352.
